Compound activity from PubChem.
An excerpt weighted towards active compounds, which were near 7.3% of everything screened.
IP6K1 inhibitor: inhibitors of human IP6K1. Q92551. IP6K1 kinase, ADP-Glo luminescence, 2 h; stronger effect = lower value. activity change, % (series mostly up to about 58 µM). 0.81% of 140,000 active. AID 1645851; in the data active means activity change below about -25%
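ADP-Glo luminescence measures ADP made by human IP6K1 during a 2 h RT reaction with ATP/IP6 (mix at 1.3 mM/130 uM); top library doses 57.5 and 19.1 uM final.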
3T3 cytotox: NIH 3T3 cell cytotoxicity. NIH 3T3 viability, CellTiter-Glo ATP luminescence, 48-72 h. Potency, µM (top dose mostly 96.7 µM), usual class: inhibitors. AID 1345082. 4.3% of 94,000 active; further: nearly all actives have a fitted effect of over 55% in size
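Luminescent ATP readout (CellTiter-Glo, 10 min RT) after 48 or 72 hr compound exposure of NIH 3T3 cells seeded at 400 cells/well in 1536-well format; quantitative HTS.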
Luciferase inh: inhibitors of firefly (Photinus pyralis) luciferase. P08659. purified P. pyralis luciferase, luminescence, biochemical. Potency, µM (doses to about 115 µM), usual class: inhibitors. 2.5% of 76,000 active. AID 1347043; further: nearly all actives have a fitted effect of over 65% in size
Target sequence (P08659 whole entry, looked up): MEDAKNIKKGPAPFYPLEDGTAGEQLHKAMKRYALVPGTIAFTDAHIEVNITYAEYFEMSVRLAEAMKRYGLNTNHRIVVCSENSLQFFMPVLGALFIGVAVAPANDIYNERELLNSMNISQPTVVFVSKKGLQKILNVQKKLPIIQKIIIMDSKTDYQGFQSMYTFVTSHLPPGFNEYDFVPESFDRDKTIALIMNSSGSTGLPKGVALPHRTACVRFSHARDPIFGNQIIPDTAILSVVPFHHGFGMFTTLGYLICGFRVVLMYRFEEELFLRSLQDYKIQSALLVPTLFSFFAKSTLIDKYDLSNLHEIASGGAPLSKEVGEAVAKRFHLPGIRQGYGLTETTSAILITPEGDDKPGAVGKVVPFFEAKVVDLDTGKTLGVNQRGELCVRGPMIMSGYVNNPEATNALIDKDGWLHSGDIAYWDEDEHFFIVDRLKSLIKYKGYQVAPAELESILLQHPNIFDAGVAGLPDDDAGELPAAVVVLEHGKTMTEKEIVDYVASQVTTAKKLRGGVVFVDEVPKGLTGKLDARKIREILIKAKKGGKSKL
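Inhibitors were tested against purified firefly luciferase in a biochemical, low-substrate format (both substrates at 10uM) and luminescence measured with a CCD imager.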
HEK293 viab: counter-screen for SNCA expression inhibitors: cell viability; 0.12% of 150,000 active; Potency, µM (titrated, usually from 57.1 µM), actives largely listed as cytotoxic; HEK-293-SNCA-luc viability, GF-AFC fluorescence, 24 h; further: nearly all actives have a fitted effect of over 30% in size
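HEK-293-SNCA-luc cells (1500/well) plated 24 h, then exposed 24 h to a dilution series; GF-AFC added 30 min at 37C, fluorescence 405/540 nm; normalised to medium-only and DMSO wells, Hill fit.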
SNCA expr inhib: SNCA gene expression inhibition; HEK-293 SNCA-luciferase knock-in, luminescence, 24 h; Potency, µM (series often up to 57.2 µM), actives largely listed as inhibitors; 0.17% of 140,000 active; further: nearly all actives have a fitted effect of over 45% in size
HEK293 tox: kills HEK 293 cells; 6.6% of 94,000 active; HEK 293 viability, ATP luminescence (CellTiter-Glo), 48-72 h; Potency, µM (top dose mostly 115 µM), usual class: inhibitors; further: nearly all actives have a fitted effect of over 60% in size
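Read-out: CellTiter-Glo ATP luminescence. Cells: HEK 293, 250 cells/well. Exposure: 48 or 72 hr, 37 degree Celsius.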
Of the large screens only hits and unclear results are named; the others gave an inactive call. Unless noted, the call rests on the fitted dose curve; in most records, active means well fitted curve in the direction sought with a large enough effect; inconclusive means small, poorly fitted or top-dose-only effect, or another doubt; inactive means no such curve, though single readings can be large; an effect the other way counts as inactive or inconclusive.

COC(=O)CCNC(=O)C1c2ccccc2C(=O)N(C2CCCC2)C12CCCCC2 (centres undefined)	3T3 cytotox inconclusive, HEK293 tox inconclusive
COc1cccc(C(=O)N(C)Cc2ccccc2C(F)(F)F)c1	3T3 cytotox inconclusive, HEK293 tox 100µM
O=C(NC1CCCCC1)c1cc(-c2cc(Cl)cc(Cl)c2)c2nncn2n1	3T3 cytotox inconclusive (no result: Luciferase inh)
CC(C)(C)C(=O)NCCNC(=O)c1cccc(-c2ccc(C(F)(F)F)cc2)c1	3T3 cytotox 45µM, HEK293 tox 25µM (no result: Luciferase inh)
Clc1cccc(-c2cnc3n2C[C@H](CNCc2ccccc2)OC3)c1	3T3 cytotox 79µM, HEK293 tox inconclusive
COc1cccc(Nc2ccnc(-c3nnc(C)n3C3CCCCC3)c2)c1	3T3 cytotox 89µM, HEK293 tox 71µM
Cc1nn(-c2ccccc2)c2c1C(C1CC1)N(C1CCN(C(=O)Cc3ccc(F)cc3)C1)C2=O (centres undefined)	3T3 cytotox inconclusive, HEK293 tox 35µM (no result: Luciferase inh, HEK293 viab, SNCA expr inhib)
O=C(Nc1cccc(Cl)c1)c1cc(-c2ccc[nH]2)n[nH]1	Luciferase inh 1.6µM
COc1ccc(C2=NOC3(CCN([S+](=O)([O-])c4cccc(OC)c4)C3)C2)cc1 (centres undefined)	3T3 cytotox inconclusive, SNCA expr inhib inconclusive, HEK293 tox 28µM
Cc1cc(C(=O)N2CCCN(S(=O)(=O)c3ccccc3)CCC(=O)NCC2)nn1C	none
CCc1noc(-c2cccn3c(CNC(=O)c4c(F)cccc4Cl)nnc23)n1	none
COCCNc1ncnc2c1CN(C1CCNC1)C(=O)CN2C (centres undefined)	none (no result: Luciferase inh)
O=C(O)[C@@H]1CN(C(=O)c2ccc(=O)[nH]c2)C[C@H]1c1ccc2c(c1)OCO2	none
COc1ccccc1-c1n[nH]c2c1CC(=O)N(Cc1ccccc1)C2	3T3 cytotox inconclusive, HEK293 tox inconclusive
O=S(=O)(Cc1ccccc1)N1CCC(Oc2ccc(-c3noc(C4CC4)n3)cc2)C1 (centres undefined)	3T3 cytotox inconclusive, HEK293 viab inconclusive, HEK293 tox 40µM
COc1ccccc1C(=O)N[C@@H]1CN(Cc2ccccn2)C[C@H]1CN(C)C	HEK293 tox inconclusive
COc1ccccc1-n1c(=O)c(C(=O)NCc2cccs2)nc2cccnc21	none (no result: Luciferase inh)
CCN1C(=O)C2(CCN(S(=O)(=O)c3ccc(Cl)cc3C)CC2)c2ccccc21	3T3 cytotox inconclusive, SNCA expr inhib inconclusive, HEK293 tox 10µM
O=C(Cc1c[nH]c2ncc(-c3ccncc3)cc12)NCc1cccnc1	3T3 cytotox 79µM, HEK293 tox inconclusive
CC(C)Cn1c(=O)c(C(=O)N2CCN([S+](C)(=O)[O-])CC2)nc2cccnc21	none (no result: Luciferase inh)
O=C(NCc1ccccn1)C1c2ccccc2C(=O)N(C2CCCCC2)C12CCCCC2 (centres undefined)	3T3 cytotox inconclusive, HEK293 tox 25µM
Cc1cccc(-c2nc3ccc(C(=O)NC4CC4)cc3o2)n1	3T3 cytotox inconclusive, SNCA expr inhib inconclusive, HEK293 tox 45µM (no result: Luciferase inh)
COc1ccc(-c2noc([C@@H]3C[C@H](NS(=O)(=O)c4ccc(C)cc4)CN3C)n2)cc1	3T3 cytotox inconclusive, HEK293 tox inconclusive
CC(=O)Nc1ccc(S(=O)(=O)N[C@H]2C[C@@H](c3nc(-c4ccccc4)no3)N(C)C2)cc1	3T3 cytotox inconclusive, Luciferase inh inconclusive, HEK293 tox 40µM
CC(C)c1ccc(N2C(=O)N[C@@H]3CCN(C(=O)CC4(CC(=O)O)CCCC4)[C@@H]3C2=O)cc1	none
COc1ccc(NC(=O)c2ccc3nc(-c4ccccn4)oc3c2)cc1	HEK293 tox 25µM (no result: Luciferase inh)
Cc1ccc(C(=O)N2CCC3(CC2)NC(=O)N(c2cccc(Cl)c2)N3)c(C)c1	3T3 cytotox inconclusive, HEK293 tox inconclusive
COc1ccc(C(=O)N(C)Cc2ccccc2C(F)(F)F)cc1	HEK293 tox inconclusive
COc1ccc(-c2ccc(C(=O)N3CCN(C(=O)c4c(C)noc4C)CC3)cc2)nn1	none (no result: Luciferase inh, HEK293 viab, SNCA expr inhib)
COc1ccc(-c2cn3c(n2)CO[C@@H](CNCc2ccc(Cl)cc2)C3)cc1	3T3 cytotox 100µM, Luciferase inh 63µM, HEK293 tox 89µM
Cc1noc(-c2ccc(OC3CN(C(=O)c4ccoc4)C3)cc2)n1	none
COc1ccccc1-c1cccc(CN2CCCC(C(=O)NCc3ccc(C(F)(F)F)cc3)C2)c1 (centres undefined)	3T3 cytotox 22.4µM, HEK293 viab inconclusive, SNCA expr inhib inconclusive, HEK293 tox 17.8µM (no result: Luciferase inh)
COc1ccc(Nc2cnc3ccc(N4CCOCC4)nn23)cc1	3T3 cytotox inconclusive, HEK293 tox inconclusive
Cc1ncccc1-c1nc2cc(C(=O)NCCCc3ccccc3)ccc2o1	3T3 cytotox 50µM, HEK293 tox 79µM (no result: Luciferase inh)
Cn1c(SCC(=O)N2CCCc3ccccc32)ncc(C(=O)Nc2ccccc2)c1=O	none (no result: 3T3 cytotox, Luciferase inh, HEK293 tox)
CN(C)c1cccc(C(=O)N2CCN(c3cc(-c4ccc(Cl)cc4)[nH]n3)CC2)c1	3T3 cytotox inconclusive, Luciferase inh 28µM, HEK293 tox inconclusive
CC1=C[C@@H](CNCc2ccc(F)cc2)[C@H](C(C)C)C[C@H]1Cc1nnc(-c2cncn2C)o1	3T3 cytotox inconclusive, HEK293 viab inconclusive, HEK293 tox 45µM
COc1ccccc1NC(=O)C1c2ccccc2C(=O)N(Cc2ccccc2)C12CCCC2 (centres undefined)	3T3 cytotox inconclusive, HEK293 tox inconclusive
CCC1Oc2ccc(NC(=O)c3ccccc3F)cc2CN(CCc2ccc(OC)c(OC)c2)C1=O (centres undefined)	3T3 cytotox 39.8µM, HEK293 tox inconclusive
CCOc1ccccc1C(=O)N1CCC2(CC1)NC(=O)N(c1cccc(Cl)c1)N2	3T3 cytotox inconclusive, HEK293 tox 32µM
